RXFP1 ag – agonists of human relaxin receptor RXFP1 | HEK293T-RXFP1 cAMP TR-FRET, 30 min; response scale: percent of porcine relaxin response, buffer zero | 370,000 compounds, 0.3% hits | AID 2676 | Potency, µM (highest dose often 57.5 µM), inactives show at the highest dose activation, usual class: activators; active = well fitted activation curve with a large enough effect; inconclusive = small, poorly fitted or top-dose-only effect; note: potency is the fitted concentration of half-maximal effect; % is set by controls: 0 for no effect and ±100 for the full control effect; nearly all actives have a fitted effect of over 60% in size
Target sequence (Q9HBX9 whole entry, looked up): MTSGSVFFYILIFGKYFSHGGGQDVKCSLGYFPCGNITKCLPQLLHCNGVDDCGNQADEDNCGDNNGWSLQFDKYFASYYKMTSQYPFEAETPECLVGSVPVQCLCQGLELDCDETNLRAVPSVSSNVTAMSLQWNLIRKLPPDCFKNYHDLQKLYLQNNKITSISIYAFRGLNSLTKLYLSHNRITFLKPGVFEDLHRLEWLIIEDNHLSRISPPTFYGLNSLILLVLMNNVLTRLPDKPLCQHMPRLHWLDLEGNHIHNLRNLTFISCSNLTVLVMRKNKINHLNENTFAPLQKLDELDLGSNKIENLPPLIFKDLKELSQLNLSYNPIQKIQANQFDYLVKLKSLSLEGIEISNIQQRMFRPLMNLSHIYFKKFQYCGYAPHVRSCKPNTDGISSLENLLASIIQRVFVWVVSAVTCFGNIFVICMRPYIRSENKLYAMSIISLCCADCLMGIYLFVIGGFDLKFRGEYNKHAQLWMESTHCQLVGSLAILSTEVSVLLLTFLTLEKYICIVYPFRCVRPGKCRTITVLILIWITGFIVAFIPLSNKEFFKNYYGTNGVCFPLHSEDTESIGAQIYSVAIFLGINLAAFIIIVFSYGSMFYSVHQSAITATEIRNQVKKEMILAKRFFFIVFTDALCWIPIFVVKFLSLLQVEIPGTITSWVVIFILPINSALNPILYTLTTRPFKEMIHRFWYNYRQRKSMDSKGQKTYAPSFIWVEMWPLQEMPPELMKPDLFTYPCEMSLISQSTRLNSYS
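HEK293T cells stably expressing RXFP1 were pretreated with the PDE4 inhibitor Ro 20174, exposed to compounds for 30 min at 37C, lysed, and cAMP was read by TR-FRET. Data normalized to buffer (basal) and 29 nM porcine relaxin (100%).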
RXFP1 antag – blocks the human relaxin receptor RXFP1; Q9HBX9; HEK293-RXFP1, relaxin-stimulated cAMP HTRF, 30 min; stronger effect = lower value; activity change, negative = inhibition, % at 57.5 µM; 350,000 compounds, 0.59% hits; AID 1259400;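 active = activity change of -60% or lower, but not beyond a set lower limit; inconclusive = change between -60% and -40%, or beyond the set limit; inactive = change above -40%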; note: % is set by controls: 0 for no effect and ±100 for the full control effect
TRPV1 potentiator – human TRPV1 potentiation | Q8NER1 | TRPV1-expressing cells, Fluo-8 calcium influx, capsaicin EC20 potentiation | potentiation, % at 8.33 µM | 320,000 compounds, 0.02% hits; in the data active = potentiation above about 80%; inconclusive = between about 30% and that limit; note: 0% is about no effect
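Cells expressing TRPV1 were dye-loaded with Fluo-8 and read kinetically: 10 s baseline, 3 min after compound (agonist portion), then 2 min after EC20 capsaicin (allosteric enhancer portion). Calcium-bound dye fluorescence at 480/520 nm.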
gsp antag – antagonizes gsp, the McCune-Albright syndrome mutation | AID 624288 | Potency, µM (titrated, usually from 76.9 µM), for inactives: at the top dose activity change, negative = inhibition, hits mostly inhibitors | gsp-mutant cells, cAMP HTRF, 30 min | 340,000 compounds, 0.4% hits; calls by dose curve; cell line not stated here;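 note: intracellular cAMP measured with PDE inhibitor Ro 20-1724 present during compound exposure; potency is the fitted concentration of half-maximal effect; % is set by controls: 0 for no effect and ±100 for the full control effect; nearly all actives have a fitted effect of over 65% in size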
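G418-selected cells were plated in DMEM/10% FBS for 16-24 h at 37C, then treated with compounds plus the PDE inhibitor […] (300 uM solution added) for 30 min at 37C. Intracellular cAMP was measured by HTRF after 30 min lysis at room temperature.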
TRPV1 agonist – human TRPV1 agonism; TRPV1-expressing cells, Fluo-8 calcium influx, agonist mode; activation, % at 8.33 µM; AID 540275; Q8NER1; 320,000 compounds, 0.19% hits; in the data active = activation above about 80%; inconclusive = between about 30% and that limit; note: 0% is about no effect
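Cells expressing TRPV1 were dye-loaded with Fluo-8 and read kinetically: 10 s baseline, 3 min after compound (agonist portion), then 2 min after EC20 capsaicin (allosteric enhancer portion). Calcium-bound dye fluorescence at 480/520 nm.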
gsp ag – activates gsp, the McCune-Albright syndrome mutation | gsp mutant cells, cAMP HTRF, 30 min | 340,000 compounds, 0.13% hits | Potency, µM (titrated, usually from 76.9 µM), without a hit: top-dose activation (cAMP increase), usual class: activators | AID 624287; active = well fitted activation curve with a large enough effect; inconclusive = small, poorly fitted or top-dose-only effect, or another doubt; inactive = no such curve, though single readings can be large or run the other way; cell line not stated here;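 note: phosphodiesterase inhibitor Ro 20-1724 added with compounds to block cAMP breakdown; potency is the fitted concentration of half-maximal effect; nearly all actives have a fitted effect of over 60% in size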
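Cells in DMEM/10% FBS with G418 were pretreated with compounds in DMSO plus […] (300 uM stock) for 30 min at 37C. cAMP was measured by HTRF (cAMP-d2 plus anti-cAMP antibody-K) after 30 min at room temperature.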
Starred values were filed as active, the others as inactive; ? = inconclusive; · = no result given; ! = a repeat was not active; [ ] = dose if it differs, or a comment. Sampled rows, rich in hits. Any-hit rate of the full collection: about 1.1%.

SMILES	RXFP1 ag	RXFP1 antag	TRPV1 potentiator	gsp antag	TRPV1 agonist	gsp ag
C=CCC1=C(C)C(OC(=O)C2C(C=C(C)C)C2(C)C)CC1=O (stereo unspecified)	·	-70.2*	·	·	·	·
CC(C)c1ccc(N=Nc2c(O)[nH]c(=O)[nH]c2=O)cc1	-1.4%	-0.3	-10.5	-5.6%	11.3	-68.6%
Cc1ccc(/C=C2/C(=O)NC(=O)N(CCc3ccc(F)cc3)C2=O)o1	4.0%	-73.1*	-1.4	2.8%	1.7	1.6%
Cc1cccc(-n2c(/C=C/c3c[nH]c4ccccc34)nc3ccccc3c2=O)c1	4.5%	·	·	·	·	·
O=C1NC(=O)C(=Cc2ccc(N3CCN(C(=O)c4ccccc4)CC3)c([N+](=O)[O-])c2)C(=O)N1	-0.6%	-74.8*	3.8	-14.7%	1.4	4.6%[15.4 µM]
O=c1[nH]c(=S)[nH]c(O)c1N=Nc1ccc(S(=O)(=O)N2CCc3ccccc32)cc1	-0.2%	-100.1*	19.0	-30.8%	-6.5	1.8%[15.4 µM]
CC(C)(N)Cc1ccccc1Cl	·	19.8	·	·	·	·
Cc1ccc(N2CCN(C(=O)c3cn(CC4CCCCC4)nn3)C(C)C2)cc1 (stereo unspecified)	·	-4.0	·	-8.5%	·	?
NS(=O)(=O)c1cc(C(=O)OCC(=O)Nc2ccc3[nH]c(=O)[nH]c3c2)ccc1Cl	-0.2%	12.6	-4.0	13.8%	-2.3	-24.1%
COc1ccccc1C(=O)Nc1ccc2nc(SCC(=O)N3CCCc4ccccc43)sc2c1	?	-8.7	·	·	·	·
Nc1nc(N)nc(NC2CC2)n1	·	14.9	·	·	·	·
Fc1cc(Br)ccc1CBr	·	11.8	·	·	·	·
COc1ccc(-[n+]2c(-c3ccccc3)cc(-c3ccccc3)cc2-c2ccccc2)cc1	0.7%	·	-6.6	-20.5%	4.9	·
O=C(c1ccccc1)c1ccc(N=Nc2c(O)[nH]c(=O)[nH]c2=O)cc1	4.5%	9.2	-17.1	-2.3%	5.9	-8.0%
O=C1OCc2cc(N=Nc3c(O)[nH]c(=O)[nH]c3=O)ccc21	10µM*	9.1	·	13.1%	·	?
CC[C@@]1(O)C(=O)OCc2c1cc1n(c2=O)Cc2cc3ccccc3nc2-1	?	·	1.5	·	-1.4	·
CCCCCCCSc1cc(OC)c(CCNC)cc1OC	-0.1%	-69.6*	-5.2	14.3%	4.1	-80.6%
OC(CN1CC=C(c2ccccc2)CC1)c1ccccc1 (stereo unspecified)	-4.0%	-16.6	1.0	10.5%	3.4	-15.0%[15.4 µM]
COc1ccccc1OCCCn1cc(C(=O)C2CC2)c2ccccc21	1.7%	-20.2	-14.6	44.7µM*	5.4	3.6%[15.4 µM]
CC[C@@]1(O)C(=O)OCc2c1cc1n(c2=O)Cc2cc3c(NC(=O)CN)cccc3nc2-1	14.1µM*	5.8	-4.8	10.1%	-3.2	9.5%[15.4 µM]
O=C1NC(=O)N(Cc2ccco2)C(=O)/C1=C/c1ccc(-c2cccc([N+](=O)[O-])c2)o1	1.6%	-66.9*	2.1	-5.8%	11.1	2.0%
Cc1cccc(OCCn2cccc2/C=C2/C(=O)NC(=O)N(Cc3ccco3)C2=O)c1	0.9%	-68.2*	3.5	?	13.5	16.9%
CCC(C)C(C)(COC(N)=O)COC(N)=O (stereo unspecified)	·	3.2	·	·	·	·
Cc1[nH]c(=S)c(C#N)c2c1CCCC2	?	19.6	4.2	2.0%	-5.7	14.1µM*
CC[C@H](O)C(C[C@H](C)N(C)C)(c1ccccc1)c1ccccc1	·	17.6	·	·	·	·
SMILES	RXFP1 ag	RXFP1 antag	TRPV1 potentiator	gsp antag	TRPV1 agonist	gsp ag
CC(C)N1C(=O)/C(=C/C=C/c2ccco2)C(=O)N(Cc2ccco2)C1=O	0.4%	-76.6*	13.4	?	3.9	-13.8%
COc1cc(CC(C)N)c(OC)cc1C (stereo unspecified)	·	-5.7	·	·	·	·
CCOC(C(=O)OCCN(C)C)(c1ccccc1)c1ccccc1	·	-6.2	·	·	·	·
Cc1ccc(-c2c(C)n3c4c(=O)n(C)c(=O)n(C)c4nc3n2CCO)cc1	?	-9.4	·	·	·	·
CCC(COC(=O)c1cc(OC)c(OC)c(OC)c1)(c1ccccc1)N(C)C (stereo unspecified)	2.0%	-61.5*	-11.9	-16.1%	18.7	·
CCN(CC)C(=O)c1ccc(NC(=O)CCn2nc(-c3ccc(C)cc3)c3ccccc3c2=O)cc1	1.5%	-78.8*	·	·	·	·
CC(C)n1c(O)c(C2c3cc(Cl)ccc3Oc3[nH]c(=O)n(C(C)C)c(=O)c32)c(=O)[nH]c1=O (stereo unspecified)	0.5%	-83.9*	-5.4	-20.7%	1.9	17.0%[15.4 µM]
COc1ccccc1OCCCn1cc(C(C)=O)c2ccccc21	3.4%	-6.6	10.5	?	1.3	4.4%[15.4 µM]
CCN1/C(=C\C=C\C2=[N+](CC)c3ccccc3C2(C)C)C(C)(C)c2ccccc21	5.0%	-72.6*	7.7	-8.0%	?	31.1%[15.4 µM]
COCCN1C(=NCCCOC(C)C)N[C@@H](c2ccccc2)C(C(=O)OC)=C1C	-1.6%	·	7.1	4.5%	-3.4	?
COc1ccc(C2=NCC(=S)Nc3ccc(Cl)cc32)cc1OC	·	0.4	·	-8.7%	·	11.5%
O=c1[nH]c(O)c(N=Nc2ccc([N+](=O)[O-])cc2)c(=O)[nH]1	14.1µM*	6.7	7.4	1.6%	-2.2	?
FC(F)(F)c1cccc(CC2CN(Cc3ccccc3)Cc3ccccc3N2c2cc(Cl)cc(Cl)c2)c1 (stereo unspecified)	·	5.5	·	·	·	-43.6%
O=C1NC(=O)N(CCc2ccc(F)cc2)C(=O)/C1=C/c1ccco1	-0.2%	?	5.6	-1.5%	-2.0	-8.5%[15.4 µM]
Oc1cc(Cl)ccc1Oc1ccc(Cl)cc1Cl	·	-76.9*!	·	-23.4%	·	·
O=[N+]([O-])/C=C/c1c(Cl)cccc1Cl	·	-67.3*	·	15.4%	·	7.0%
CC(C(O)c1ccccc1)N(C)C/C=C/c1ccccc1 (stereo unspecified)	·	-8.7	·	·	·	·
CCCOP(=O)(OCCC)C(NC(=O)c1cc(OC)c(OC)c(OC)c1)c1ccccc1 (stereo unspecified)	-1.5%	-0.1	3.2	·	9.0	-13.3%[15.4 µM]
C=CCN1C(=O)NC(=O)/C(=C\c2ccc(-c3ccccc3[N+](=O)[O-])o2)C1=O	-2.4%	-100.7*	2.1	-7.9%	-4.4	0.3%[15.4 µM]
CC[N+](CC)(CC)CC	1.0%	7.9	-2.2	35.5µM*	1.0	·
OC(COCc1ccc(Cl)cc1)CN1CC=C(c2ccccc2)CC1 (stereo unspecified)	0.9%	-61.1*!	3.2	-0.6%	14.7	9.4%
CN(C)c1ccc(/C=C/C=C/c2sc3ccccc3[n+]2C)cc1	-16.8%	?	13.7	28.2µM*	1.4	-122.2%
